From PubChem BioAssay (NCI) come the findings set out here.

What all share (assay): NCI-60 one-dose screen, 48 h (100 = growth as untreated, 0 = no growth, -100 = all killed)
Holding throughout (conditions): 10 µM unless noted

Assay [1] deals with SK-MEL-2 melanoma.
Assay [2] has as its system EKVX NSCLC.
The subject of assay [3] is SN12C renal.
In assay [4] the test system is UO-31 renal.
Assay [5] concerns TK-10 renal.
Assay [6] relates to ACHN renal.
The test system of assay [7] is A498 renal.
The subject of assay [8] is CCRF-CEM leukemia.
Assay [9] relates to MOLT-4 leukemia.
The subject of assay [10] is CAKI-1 renal.

Compounds without any hit were thinned out: in the full panel of roughly 83,000, 20% have a hit.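 Cells were grown in 96-well plates and exposed to the test compound at a single concentration for 48 hours; results are reported as percent growth, with values below 10 considered active.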 A number with no mark means an inactive call. Calls of active or inactive are those of the source.

In the case of `CCn1c2ccccc2c2cc(-n3nncc3-c3ccccc3)ccc21`, the growth in assay [1] is 68.2%; in assay [2] it was 45.5%; in assay [3], 25.4%; in [4], 36.8%; in assay [5] it was 90.5%; in assay [6], 29.2%. In addition, the growth is -0.537% (active) in [7], 19.5% in assay [8] and 12.7% in assay [9].

Take `CCNC(=O)N1CCc2cc(OC)c(OCCc3ccc(OC)cc3)cc2C1c1ccc(OC)cc1C` (centres undefined): the growth was 19% in [1]; 45.5% in assay [2]; 30.2% in assay [3]; 30% in [4]; 38.1% in [5]; 26.9% in assay [10]. Also, the growth is -11.1% (active) in assay [7], 36.3% in [8] and 21.2% in assay [9].

Regarding `COc1ccc(OC)c(-c2nc(SCC(=O)c3ccc(Br)cc3)nc(Nc3ccc(S(N)(=O)=O)cc3)c2C#N)c1`, the growth is 30.4% in assay [1]; 63.7% in [2]; 49.1% in assay [3]; 59.2% in assay [4]; 96.3% in [5]; 34.4% in assay [10]. The growth in [7] is 26.4%; in assay [8], 35.4%; in [9], 28.5%.

Consider `N#Cc1cccc(/C(N)=N/C(N)=N/c2nc3ccccc3s2)c1`, for which the growth was 40.4% in assay [1]; 43.3% in [2]; 34.9% in assay [3]; 44.2% in assay [4]; 81.3% in assay [5]; 34% in [10]. Moreover, the growth is -4.3% (active) in assay [7], 6.56% (active) in assay [8] and 27.7% in assay [9].

For the compound `C#CCNC1CCC(c2csc(C#C)n2)=C1C` (centres undefined), the growth is 101% in assay [1]; 24.8% in assay [2]; 65.4% in assay [3]; 44.7% in assay [4]; 130% in assay [5]; 58.3% in assay [10]. The growth in assay [7] is 118%; in assay [8] it was -9.98% (active); in [9], 84.7%.

Take `CC1(C)CC[C@]2(C(=O)O)CC[C@]3(C)C(=CC[C@@H]4[C@@]5(C)CC/C(=N\OCCC#N)C(C)(C)[C@@H]5CC[C@]43C)[C@@H]2C1`: the growth in assay [1] was 93.5%; in assay [2], 70.7%; in assay [3] it was 86.7%; in assay [4] it was 61.1%; in [5] it was 51.3%; in assay [10], 59.7%. Also, the results for the growth in assay [7] and in [9] were 51.3% and 101%, respectively.

Turning to `CCn1c(SCC(=O)Nc2cccc(C(=O)/C=C/c3ccc(C)cc3)c2)nc2ccccc2c1=O`, the growth in assay [1] was 108%; in assay [2], 98.8%; in assay [3], 88%; in [4] it was 58.9%; in assay [5], 120%; in assay [10], 80.2%. Besides, the results for the growth in [7], in [8] and in [9] were 94.2%, 67.4% and 88%, respectively.

Consider `Cc1c(Cl)cccc1S(=O)(=O)Nc1ccc2c(c1)C(=O)N(C1CCC(=O)NC1=O)C2=O` (centres undefined), for which the growth is 107% in assay [1]; 91.2% in assay [2]; 89.4% in assay [3]; 44% in [4]; 75.2% in [5]; 108% in assay [6]. Also, the growth in [7] was 91.1%; in assay [8], 25.5%; in assay [9], 3.6% (active).

Take `Clc1ccc(N/N=c2/oc3ccccc3cc2-c2cc3ccccc3[nH]2)cc1`: the growth in assay [1] is 108%; in assay [2] it was 70.2%; in [3], 70.9%; in assay [4] it was 49.7%; in assay [5], 145%; in [10], 58.4%. Moreover, the growth was 79.7% in [8] and 69.6% in assay [9].

Regarding `C[C@@H](Nc1ncnc2ccc(-c3cnc(Cl)c(NS(C)(=O)=O)c3)cc12)c1ccccc1`, the growth was 53.7% in assay [1]; 19.8% in assay [2]; 30.1% in assay [3]; 3.2% (active) in assay [5]; 43.1% in assay [6]; 10.1% in assay [10]. Further, the growth in assay [7] is -22.2% (active); in [8], 42.6%; in assay [9], 20.8%.

For `C#CCn1cccc1CNc1ccc(OC)cc1`, the growth in [1] was -14.1% (active); in assay [2], -83% (active); in assay [3] it was -84.3% (active); in assay [5], -77.7% (active); in assay [6] it was -95% (active); in [10], -87.6% (active). Moreover, the growth in assay [7] is 53.8%; in assay [9], -29.5% (active).

Regarding `COc1cc(/C=C2\C(=O)Nc3cc(Cl)ccc32)ccc1OCc1ccc(F)cc1`, the growth in assay [1] is 99.8%; in [2] it was 76.5%; in assay [3], 95.9%; in assay [4] it was 79.8%; in assay [5] it was 185%; in [7] it was 94.2%. In addition, the growth in assay [9] is 100%.

As for `O=C(Nc1nc2ccc([N+](=O)[O-])cc2s1)Nc1ccccc1Br`, the growth in assay [1] was 48.1%; in assay [2], 35.3%; in assay [4] it was 43.4%; in assay [5], 81.1%; in [6], 47.3%; in assay [10], 64.1%. The growth is 21.4% in [7], 37.6% in assay [8] and 27.1% in assay [9].

For the compound `Cc1ccc(S(=O)(=O)NCCNc2nc(Nc3ccc(N4CCN(C)CC4)cc3)nc3ccsc23)cc1`, the growth in assay [1] was 115%; in assay [2], 94.9%; in assay [4] it was 92.4%; in assay [5], 121%; in assay [6], 106%; in assay [10], 74.6%. Moreover, the growth in [7] is 110%; in assay [8] it was 74.3%; in assay [9], 79.1%.

Consider `COC[C@]12CCC(C)(C)C[C@H]1C1=CC[C@@H]3[C@@]4(C)CCCNC(C)(C)[C@@H]4CC[C@@]3(C)[C@]1(C)CC2`, for which the growth is 35.2% in [1]; -83.4% (active) in assay [2]; 29.9% in [3]; -50.2% (active) in assay [4]; 64.7% in assay [5]; -29.4% (active) in assay [10]. The growth in assay [7] is 37.1%; in assay [9], -35% (active).

`CCCCCc1ccc(S(=O)(=O)Nc2cccc(-c3csc(NC(=O)CCCCCN4CCN(C)CC4)n3)c2)cc1`: the growth in assay [1] is 98.3%; in assay [2], 71%; in assay [3], 79.8%; in [5], 107%; in assay [6] it was 86.4%; in assay [10], 79.5%. The growth in assay [7] was 78.7%; in [9] it was 3.35% (active).

Consider `C=CCn1c(SCC(=O)Nc2ccc(C(=O)/C=C/c3ccc(Br)cc3)cc2)nnc1-c1c[nH]c2ccccc12`, for which the growth in [1] was 93.4%; in assay [2], 82.2%; in assay [3], 81.1%; in assay [5], 95.9%; in assay [6] it was 87.8%; in [7], 88.9%. The growth is 83% in assay [8] and 66.3% in assay [9].

As to `c1ccc(C(c2nc3ncncc3[nH]2)N2CSc3nc4ncncc4n3C2)cc1` (centres undefined), the growth in assay [1] was 70.5%; in assay [2], 94.4%; in assay [3] it was 87.5%; in assay [5], 48.9%; in assay [6], 81.9%; in assay [10], 41%. In addition, the growth in assay [7] is 96.5%; in assay [8] it was 32.1%; in assay [9] it was 23.8%.

As to `CCCCCc1ccc(S(=O)(=O)Nc2cc(-c3csc(NC(=O)CN4CCN(C)CC4)n3)ccc2N2CCN(C)CC2)cc1`, the growth is 37.8% in assay [1]; 55.8% in [2]; -21.6% (active) in assay [3]; 134% in assay [5]; 0.622% (active) in [6]; -19.8% (active) in [10]. Besides, the growth is 73.1% in assay [7], 0.815% (active) in assay [8] and -18.4% (active) in assay [9].

In the case of `CCCCCc1ccc(S(=O)(=O)Nc2cccc(-c3csc(NCCN4CCN(C)CC4)n3)c2)cc1`, the growth was 102% in [1]; 84.2% in [2]; 90.6% in assay [3]; 120% in assay [5]; 89.9% in [6]; 83.1% in [10]. In addition, the growth in assay [7] was 85.4%; in [8] it was 16.2%; in assay [9], 11.7%.

As for `N#Cc1ccccc1Cn1c2nc(=N)c3ccccc3c-2nc2ccccc21`, the growth in assay [1] was 87.9%; in assay [2] it was 49.4%; in assay [3] it was 61.5%; in assay [5] it was 102%; in assay [6], 56.4%; in assay [10] it was 50.9%. Moreover, the growth in [7] was 69.7%; in assay [8], 70.6%.

Turning to `C=C(C)[C@@H]1CC[C@]2(COCCCNCCC#N)CC[C@]3(C)[C@H](CC[C@@H]4[C@@]5(C)CC[C@H](OCCCNCCC#N)C(C)(C)[C@@H]5CC[C@]43C)[C@@H]12`, the growth in assay [1] is 93.7%; in assay [2], 36.1%; in [3], 52%; in assay [4], 41.3%; in assay [5] it was 74.9%; in [10], 34.8%. Besides, the growth is 43.3% in assay [7] and 28.2% in [9].

On to `CN1CCN(c2ccc(/C=N/n3cnc4oc(-c5ccccc5)cc4c3=N)cc2)CC1`, for which the growth in assay [1] was 103%; in assay [2], 88.4%; in assay [3] it was 66%; in assay [5], 119%; in [6] it was 70.1%; in assay [10] it was 72.5%. The growth in assay [7] was 81.4%; in assay [8] it was 44.8%; in [9], 44.4%.

`Nc1ccccc1NC(=O)c1ccc(NC(=O)C/C=C/c2cccnc2)cc1`: the growth in [1] was 15.5%; in assay [2], 61.3%; in assay [4], 17.6%; in assay [5], 28.9%; in assay [6] it was 47.1%; in assay [10] it was 45.1%. The results for the growth in assay [7], in assay [8] and in [9] were -16.4% (active), 22.5% and 31.1%, respectively.

As for `O=C(Nc1cccc(C(F)(F)F)c1)c1cc(-c2ccc(F)cc2F)ccc1O`, the growth in assay [1] is -12.6% (active); in assay [2] it was 9.81% (active); in assay [3], 2.11% (active); in [5] it was 12.6%; in [6], 5.71% (active); in [10], -21% (active). Further, the growth in assay [7] is -38.5% (active); in assay [8], 20.8%; in assay [9] it was 4.43% (active).

As to `Cc1ccc(NC(=O)CNc2cc(C(N)=O)cc(F)c2C)c(Cl)c1`, the growth in assay [1] was 101%; in assay [2], 47.5%; in [3] it was 77.1%; in assay [4], 50.4%; in [5], 102%; in [10], 62.6%. The growth in assay [7] is 39%; in [9], 90.5%.

Turning to `C/C(=N\O)[C@H]1C[C@]23CC[C@]4(C)[C@H](CC[C@@H]5[C@@]6(C)CC/C(=N/O)C(C)(C)[C@@H]6CC[C@]54C)[C@H]2[C@H](C)C1(C)OC3`, the growth in [1] is 110%; in assay [2], 70.9%; in [3] it was 91.5%; in assay [5], 73.7%; in assay [6], 104%; in assay [10], 65.2%. Moreover, the growth in [7] was 72%; in assay [8], 101%; in [9], 98.7%.

Turning to `NS(=O)(=O)c1ccc(-n2cc(CN3CCCCC3)nn2)cc1`, the growth in [1] was 109%; in [2] it was 101%; in assay [3], 100%; in assay [5], 102%; in assay [6], 107%; in assay [10] it was 92.6%. The growth is 93.6% in assay [7], 108% in [8] and 98.5% in [9].

Regarding `Nc1nc(Nc2ccccc2SSc2ccccc2Nc2nc(N)nc(-c3ccc4ccccc4c3)n2)nc(-c2ccc3ccccc3c2)n1`, the growth is 99.4% in assay [1]; 44.7% in assay [2]; 70% in [3]; 117% in assay [5]; 69.5% in [6]; 35% in assay [10]. In addition, the values for the growth in assay [7] and in assay [9] were 94% and 62.5%, respectively.
